About 83,000 compounds went through this panel and 20% of them were active in at least one assay; those are over-represented in the sample as a whole.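 Values shown are percent growth following 48 h exposure of cells in 96-well plates to a single concentration of compound; below 10 was considered active.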 Values without a mark were called inactive. Activity calls are given as the source filed them.

Holding throughout (assay): NCI-60 one-dose screen, 48 h (100 = growth as untreated, 0 = no growth, -100 = all killed)
Settings in all cases: 10 µM

The test system of assay [1] is NCI-H23 lung.
In assay [2] the test system is NCI-H226 lung.
Assay [3] relates to NCI-H322M lung.
Assay [4] relates to HOP-62 NSCLC.
The test system of assay [5] is NCI-H460 lung.
The subject of assay [6] is HOP-92 NSCLC.
Assay [7] relates to NCI-H522 lung.
Assay [8] concerns A549/ATCC NSCLC.
In assay [9] the test system is 786-0 renal.
Assay [10] relates to COLO 205 colon.

In the case of `COc1ccc(CN2[C@H](C(=O)NCCCCCCC(=O)NO)Cc3c([nH]c4ccccc34)[C@H]2C2CC2)cc1`, the growth was -17.5% (active) in assay [1]; 28.1% in assay [2]; 9.54% (active) in [3]; 14% in assay [4]; 6.41% (active) in [5]; -24.5% (active) in [6]. In addition, the growth in assay [7] was -44.6% (active); in [8], 17.3%; in assay [9] it was 17.4%; in [10], -94.8% (active).
Take `CO[C@@H]1CSSC1Cn1nc(-c2ccc(Oc3ccccc3)cc2)c2c(N)ncnc21` (some centres undefined): the growth in assay [1] was 46.4%; in assay [2], 31.1%; in assay [3] it was 63%; in assay [4], 86.4%; in [5], 16.5%; in assay [6], 35.9%. For the same compound, the growth in assay [7] was 1.33% (active); in [8] it was 35.7%; in [9], 45.3%.
Turning to `Cc1ccc(CSc2nc(-c3ccc(F)cc3)c(C#N)c(=O)[nH]2)cc1`, the growth in assay [1] is 103%; in assay [2] it was 99.1%; in assay [3] it was 98.6%; in assay [4], 102%; in assay [5], 109%; in assay [6] it was 96.7%. For the same compound, the growth in assay [7] is 87.1%; in [8], 89.8%; in assay [9], 100%.
With `Cc1ccn2c(C(=O)c3ccccc3)cc(-c3cc(-c4ccc(N(C)C)cc4)c(C#N)c(N)n3)c2c1`, the growth in assay [1] was 46.1%; in assay [2], 16.7%; in assay [3], 75.1%; in assay [4] it was 53.1%; in assay [5], 56%; in assay [6], 23.6%. The values for the growth in [7], in assay [8] and in assay [9] were 79.4%, 45.9% and 21%, respectively.
Turning to `O=C(CN1CCN(c2ncnc3c2cnn3-c2ccccc2)CC1)Nc1nncs1`, the growth in assay [1] was -55.1% (active); in assay [2], 43.9%; in assay [3], 84.8%; in assay [4] it was -52.7% (active); in assay [5], -22.1% (active); in assay [6], -70.9% (active). In addition, the growth was -79.3% (active) in assay [7], -32.5% (active) in [8] and -80.9% (active) in [9].
As to `CC(=O)NNc1ccc2nnc(-c3ccc(Br)cc3)n2n1`, the growth in [1] is 91.5%; in assay [2] it was 87.8%; in assay [3], 107%; in [4], 82.5%; in assay [5], 106%; in assay [6] it was 103%. In addition, the growth was 85.3% in [7], 95.9% in [8] and 86.3% in assay [9].
Take `Cc1ccc(-c2nc(Nc3ccccc3C(=O)O)c3ccccc3n2)cc1`: the growth is -4.11% (active) in [1]; 15.3% in [2]; 33.8% in [3]; 28.3% in assay [4]; -9.44% (active) in assay [5]; -19.5% (active) in assay [6]. The figures for the growth in assay [7], in [8] and in [9] were 33.2%, 30.5% and 18.7%, respectively.
In the case of `CC(=O)c1ccc(Nc2nc(SCCC(C)C)nc(-c3ccc(F)cc3)c2C#N)cc1`, the growth in assay [1] was 53.2%; in assay [2], 5.36% (active); in [3], 41.4%; in assay [4], 41.1%; in assay [5] it was 11.4%; in [6], 3.49% (active). In addition, the growth was 72.8% in assay [7], 18.8% in assay [8], 2.71% (active) in assay [9] and 77.2% in assay [10].
On to `COc1cc(/C=N/NC(=O)c2ccc3nc(-c4ccc(Cl)cc4)[nH]c3c2)cc(OC)c1OC`, for which the growth in assay [1] was -68.4% (active); in [2], -50.5% (active); in assay [3], 3.86% (active); in [4], -77.5% (active); in [5], -34.8% (active); in [6], -64.5% (active). Moreover, the results for the growth in assay [7], in [8] and in assay [9] were -44.2% (active), 29.2% and -4.1% (active), respectively.
As to `O=c1oc2ccc(-c3ccc(F)cc3F)cc2c(=O)n1-c1ccc(F)cc1`, the growth in assay [1] is -27.8% (active); in assay [2], -6.57% (active); in assay [3] it was 1.43% (active); in [4], -20.9% (active); in [5], 2.62% (active); in assay [6], -23.8% (active). In addition, the growth in assay [7] was -7.06% (active); in assay [8], 17.8%; in assay [9] it was 8.17% (active).
In the case of `Cc1ccc(-c2ccc(SCC(=O)Nc3ccc(S(N)(=O)=O)cc3Br)nn2)cc1`, the growth in assay [1] is 27.3%; in [2] it was 22.6%; in assay [3], 36%; in assay [4], 14.1%; in assay [5] it was 8.44% (active); in [6], -31.6% (active). Further, the values for the growth in assay [7], in assay [8] and in assay [9] were 47.2%, 15.8% and 16.4%, respectively.
For `Nc1nc(Nc2ccccc2)nn1Cc1c(Cl)cccc1Cl`, the growth is 34.1% in assay [1]; 30.4% in assay [2]; 51.8% in [3]; 60.6% in [4]; 24.8% in [5]; -17.4% (active) in assay [6]. For the same compound, the values for the growth in assay [7], in assay [8] and in [9] were 21.1%, 43.1% and 27.8%, respectively.
Take `Cc1noc2c(Cc3ccc([N+](=O)[O-])cc3)nn(CC(=O)N/N=C/c3ccc(Cl)cc3)c(=O)c12`: the growth in [1] was 57.9%; in assay [2], 8.93% (active); in assay [3], 62.5%; in [4] it was 16.9%; in assay [5], 46.2%; in assay [6], -20.2% (active). For the same compound, the growth was 69.5% in assay [7], 40.1% in [8] and -19.5% (active) in assay [9].

The record behind these values is PubChem BioAssay (NCI).
